Test results from PubChem BioAssay (Tox21).
Records with an inconclusive call do not appear. Entries that show only a call come without a potency. The source made the active and inactive calls. Unless noted, calls follow the shape of the dose curve; as a rule, active = well fitted curve in the direction sought with a large enough effect in the repeat runs; inconclusive = weak or mixed curves; inactive = no such curve, though single readings can be large; an effect the other way counts as inactive or inconclusive.

Assays:
[1] = qHTS assay to test for compound auto fluorescence at 535 nm (green) in HEK293 cells (AID 720680)
[2] = qHTS assay to test for compound auto fluorescence at 460 nm (blue) in HEK293 cell free culture (AID 720681)
Method in brief: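 Blue fluorescence (Ex 405/Em 460 nm, triamterene-equivalent) was read immediately after pin transfer of compound or DMSO into medium (DMEM, 10% FBS) without cells.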

[3] = qHTS assay to test for compound auto fluorescence at 535 nm (green) in HEK293 cell free culture (AID 720682)
Method in brief: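 Green-channel intensity (Ex/Em 485/535 nm) was recorded from compound-treated wells containing only DMEM with 10% FBS. Fluorescein provided the equivalency standard.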

[4] = qHTS assay to test for compound auto fluorescence at 590 nm (red) in HEK293 cell free culture (AID 720683)
Method in brief: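 Red-channel autofluorescence of compounds in culture medium (DMEM, 10% FBS), no cells, measured at 540/590 nm. Rose Bengal sodium is the reference fluorophore for equivalence.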

[5] = qHTS assay to test for compound auto fluorescence at 590 nm (red) in HepG2 cell free culture (AID 720684)
Method in brief: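 Cell-free; medium MEM + 10% FBS; compound or DMSO added by pintool; read Ex 540/Em 590 nm; Rose Bengal sodium as red reference fluorophore.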

[6] = qHTS assay to test for compound auto fluorescence at 460 nm (blue) in HepG2 cell free culture (AID 720685)
Method in brief: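 Cell-free plates of MEM plus 10% FBS received 23 nL compound or DMSO vehicle; blue-channel (405/460 nm) intensity scored against triamterene as reference fluorophore.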

[7] = qHTS assay to test for compound auto fluorescence at 460 nm (blue) in HepG2 cells (AID 720687)
Method in brief: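 Blue-channel autofluorescence (Ex/Em 405/460 nm, triamterene-equivalent) was measured after 1 hr compound exposure at 37 C, 5% CO2. Cells were HepG2, plated overnight at 37 C in MEM plus 10% FBS.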

[8] = target: Glucocorticoid receptor (Homo sapiens) (UniProt P04150); test: qHTS assay to identify small molecule agonists of the glucocorticoid receptor (GR) signaling pathway (AID 720691; active = well fitted activation curve with a large enough effect in the signal ratio in the repeat runs, not every such curve was filed as active; the % refers to the signal ratio)
Method in brief: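 Agonist-mode qHTS in HeLa cells stably expressing a glucocorticoid-response-element beta-lactamase reporter. Fluorescence intensity read with FRET substrate (2 h, room temperature) after 18 h compound treatment at 37 C.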

[9] = target: Glucocorticoid receptor (Homo sapiens) (UniProt P04150); test: qHTS assay to identify small molecule antagonists of the glucocorticoid receptor (GR) signaling pathway (AID 720692; active = well fitted inhibition curve with a large enough effect in the signal ratio in the repeat runs, not every such curve was filed as active; the % refers to the signal ratio)
Method in brief: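 Inhibition of dexamethasone-driven (5 nM final) beta-lactamase expression was measured in GRE-reporter HeLa cells over 18 h at 37C. Fluorescence was read after 2 h with the B/G FRET substrate at room temperature.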

[10] = qHTS assay for identifying genotoxic compounds that show differential cytotoxicity against isogenic chicken DT40 cell lines with known DNA damage response pathways - wild type cell line (AID 743012); also: nearly all actives have a fitted effect of over 60% in size; also: potency is read from the fitted curve at half-maximal effect
Method in brief: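 Viability by ATP luminescence (CellTiter-Glo, 30 min RT) after 40 h compound treatment at 37 C/5% CO2, using 300 parental DNA repair-proficient DT40 cells per well.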

[11] = qHTS assay for identifying genotoxic compounds that show differential cytotoxicity against isogenic chicken DT40 cell lines with known DNA damage response pathways - Rev3 mutant cell line (AID 743014); also: nearly all actives have a fitted effect of over 55% in size; also: potency is read from the fitted curve at half-maximal effect
[12] = qHTS assay for identifying genotoxic compounds that show differential cytotoxicity against isogenic chicken DT40 cell lines with known DNA damage response pathways - Rad54/Ku70 mutant cell line (AID 743015); also: nearly all actives have a fitted effect of over 60% in size; also: potency is read from the fitted curve at half-maximal effect
[13] = qHTS assay to identify small molecule antagonists of the androgen receptor (AR) signaling pathway - cell viability counter screen (AID 743033; also: nearly all actives have a fitted effect of over 45% in size)
[14] = target: Androgen receptor (Homo sapiens) (UniProt P10275); test: qHTS assay to identify small molecule agonists of the androgen receptor (AR) signaling pathway (AID 743036; active = well fitted activation curve with a large enough effect in the signal ratio in the repeat runs, with a control signal flat, not every such curve was filed as active; the % refers to the signal ratio)
Method in brief: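 Cell-based FRET reporter assay: HEK293 line with a UAS-beta-lactamase construct, compounds added in DMSO, 16 h exposure at 37C, then 2 h substrate step at room temperature and fluorescence intensity read.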

[15] = target: Androgen receptor (Homo sapiens) (UniProt P10275); test: qHTS assay to identify small molecule agonists of the androgen receptor (AR) signaling pathway using the MDA cell line (AID 743040; also: nearly all actives have a fitted effect of over 20% in size)
Method in brief: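 Luciferase agonist assay: 16 h compound exposure at 37C without CO2 in MDA-kb2 AR-luc cells, whose MMTV promoter responds to both AR and GR. Luminescence measured after 30 min room-temperature incubation with ONE-Glo.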

[16] = qHTS assay to identify small molecule antagonists of the androgen receptor (AR) signaling pathway using the MDA cell line - cell viability counter screen (AID 743041; also: nearly all actives have a fitted effect of over 45% in size)
Method in brief: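 Viability read by CellTiter-Fluor fluorescence in the same wells as the antagonist screen, added after 15.5 h of a 16 h, 37C exposure. Human breast carcinoma MDA-kb2 AR-luc cells, compounds co-dosed with agonist R1881.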

[17] = qHTS assay to identify small molecule antagonists of the thyroid receptor (TR) signaling pathway - cell viability counter screen (AID 743064); also: nearly all actives have a fitted effect of over 50% in size; also: potency is read from the fitted curve at half-maximal effect
Method in brief: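 In rat pituitary GH3.TRE-Luc reporter cells co-exposed to compound and 1 nM T3 for 23.5 h, cytotoxicity was assessed with CellTiter-Fluor in the same wells, read by fluorescence.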

[18] = qHTS assay to identify small molecule antagonists of the thyroid receptor (TR) signaling pathway (AID 743065); also: nearly all actives have a fitted effect of over 55% in size; also: potency is read from the fitted curve at half-maximal effect
Method in brief: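 Antagonism measured as loss of luciferase signal in GH3 cells stably carrying a TRE-luciferase reporter, co-treated with compound and T3 (1 nM final) for 23.5 h at 37 C. Viability was read in the same well by CellTiter-Fluor.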

[19] = qHTS assay to identify small molecule antagonists of the glucocorticoid receptor (GR) signaling pathway - cell viability counter screen (AID 720693); also: nearly all actives have a fitted effect of over 55% in size
[20] = qHTS assay to test for compound auto fluorescence at 535 nm (green) in HepG2 cell free culture (AID 720686)

Sequence of Glucocorticoid receptor (Homo sapiens) (P04150 whole entry, looked up): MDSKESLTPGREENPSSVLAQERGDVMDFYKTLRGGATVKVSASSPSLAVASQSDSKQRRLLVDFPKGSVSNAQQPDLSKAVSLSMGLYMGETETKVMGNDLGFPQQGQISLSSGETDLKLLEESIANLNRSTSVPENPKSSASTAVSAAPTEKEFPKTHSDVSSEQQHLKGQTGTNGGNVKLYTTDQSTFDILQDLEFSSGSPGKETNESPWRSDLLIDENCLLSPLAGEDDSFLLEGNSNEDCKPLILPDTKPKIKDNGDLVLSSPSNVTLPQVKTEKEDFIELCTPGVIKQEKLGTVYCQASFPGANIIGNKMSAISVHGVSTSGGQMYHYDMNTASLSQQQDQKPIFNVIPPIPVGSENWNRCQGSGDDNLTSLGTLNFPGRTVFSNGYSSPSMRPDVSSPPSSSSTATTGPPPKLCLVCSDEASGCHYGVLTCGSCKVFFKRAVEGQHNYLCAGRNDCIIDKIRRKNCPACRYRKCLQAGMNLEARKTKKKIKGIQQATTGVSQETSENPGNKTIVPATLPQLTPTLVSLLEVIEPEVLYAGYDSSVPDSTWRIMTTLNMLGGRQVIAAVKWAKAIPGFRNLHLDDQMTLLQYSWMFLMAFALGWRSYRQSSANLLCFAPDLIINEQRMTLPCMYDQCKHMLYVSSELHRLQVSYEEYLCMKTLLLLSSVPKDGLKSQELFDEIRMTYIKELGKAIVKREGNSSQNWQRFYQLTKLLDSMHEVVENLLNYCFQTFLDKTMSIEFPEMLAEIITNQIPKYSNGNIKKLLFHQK
Sequence of Androgen receptor (Homo sapiens) (P10275 whole entry, looked up): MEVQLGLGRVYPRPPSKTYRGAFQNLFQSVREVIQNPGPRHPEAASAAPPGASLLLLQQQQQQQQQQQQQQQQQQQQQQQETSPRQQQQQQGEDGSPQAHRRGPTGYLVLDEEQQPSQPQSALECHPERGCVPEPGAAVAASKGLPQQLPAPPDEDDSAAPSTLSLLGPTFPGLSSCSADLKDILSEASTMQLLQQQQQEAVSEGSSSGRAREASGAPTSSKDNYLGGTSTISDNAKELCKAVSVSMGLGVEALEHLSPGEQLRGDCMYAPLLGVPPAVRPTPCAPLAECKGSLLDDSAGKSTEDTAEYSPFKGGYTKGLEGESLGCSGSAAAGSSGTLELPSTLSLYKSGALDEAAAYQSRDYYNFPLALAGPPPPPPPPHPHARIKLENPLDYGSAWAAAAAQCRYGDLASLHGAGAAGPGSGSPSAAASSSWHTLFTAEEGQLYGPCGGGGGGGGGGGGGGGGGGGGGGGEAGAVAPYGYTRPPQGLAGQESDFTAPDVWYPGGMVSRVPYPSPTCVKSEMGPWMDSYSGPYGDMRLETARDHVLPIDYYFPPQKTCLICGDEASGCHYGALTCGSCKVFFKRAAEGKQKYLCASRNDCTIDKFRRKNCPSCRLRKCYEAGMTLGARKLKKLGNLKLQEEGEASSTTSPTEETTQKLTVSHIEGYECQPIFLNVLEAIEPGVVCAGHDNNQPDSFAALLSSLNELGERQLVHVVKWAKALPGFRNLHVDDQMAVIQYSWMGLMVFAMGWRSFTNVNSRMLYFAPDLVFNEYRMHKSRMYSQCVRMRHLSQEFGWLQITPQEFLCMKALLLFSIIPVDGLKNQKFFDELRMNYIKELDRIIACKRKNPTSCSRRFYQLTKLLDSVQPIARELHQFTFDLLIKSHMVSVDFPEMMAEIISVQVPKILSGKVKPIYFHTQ

| Structure (SMILES) | outcome [1] | Potency [2] | outcome [3] | outcome [4] | outcome [5] | Potency [6] | Potency [7] | Potency [8] | Potency [9] | Potency [10] | Potency [11] | Potency [12] | Potency [13] | outcome [14] | Potency [15] | Potency [16] | Potency [17] | Potency [18] | Potency [19] | outcome [20] |
| --- | --- | --- | --- | --- | --- | --- | --- | --- | --- | --- | --- | --- | --- | --- | --- | --- | --- | --- | --- | --- |
| O=C(CCN1CCN2CCCC2C1)N1c2ccccc2Sc2ccc(Cl)cc21 (centres undefined) | inactive | inactive | inactive | inactive | inactive | inactive | inactive | inactive | inactive | 10.6 µM (active) | 11.9 µM (active) | 23.7 µM (active) | inactive | inactive | inactive | inactive | 21.1 µM (active) | 18.8 µM (active) | – | – |
| CCCCCCCCCCCCCCCC(=O)OC/C=C(C)/C=C/C=C(C)/C=C/C1=C(C)CCCC1(C)C | inactive | inactive | inactive | inactive | – | inactive | inactive | inactive | – | inactive | inactive | inactive | inactive | – | – | inactive | inactive | inactive | inactive | – |
| N#Cc1c(F)cccc1F | inactive | inactive | inactive | inactive | – | inactive | inactive | inactive | inactive | inactive | inactive | inactive | inactive | – | – | inactive | inactive | inactive | inactive | inactive |
| CCN(CC)CCNC(C(=O)OCCC(C)C)c1ccccc1 (centres undefined) | inactive | inactive | inactive | inactive | – | inactive | inactive | inactive | inactive | 26.6 µM (active) | – | – | – | – | – | – | inactive | – | inactive | – |
| Cc1cccc(C(C)(C)C)c1O | inactive | inactive | inactive | inactive | – | inactive | inactive | inactive | inactive | inactive | inactive | inactive | inactive | – | – | inactive | inactive | inactive | inactive | inactive |
| c1ccc(OCc2ccc(CCCN3CCOCC3)cc2)cc1 | inactive | inactive | inactive | inactive | – | inactive | inactive | inactive | inactive | 0.531 µM (active) | 0.168 µM (active) | 0.596 µM (active) | inactive | inactive | inactive | – | – | – | inactive | – |
| CCOc1ccc(NC(=O)CC(C)=O)cc1 | inactive | inactive | inactive | inactive | – | inactive | inactive | inactive | inactive | – | – | – | inactive | – | – | inactive | inactive | – | inactive | inactive |
| C=CCCCCCC | inactive | inactive | inactive | inactive | – | inactive | inactive | inactive | inactive | inactive | inactive | inactive | inactive | – | – | inactive | – | – | inactive | – |
| CC(C)NCC(O)c1cc(O)cc(O)c1 (centres undefined) | inactive | inactive | inactive | inactive | – | inactive | inactive | – | – | inactive | inactive | inactive | inactive | – | – | inactive | – | – | inactive | – |
| ClC(Cl)(Cl)c1ccc(C(Cl)(Cl)Cl)cc1 | inactive | inactive | – | inactive | inactive | inactive | inactive | inactive | inactive | inactive | inactive | inactive | inactive | – | – | inactive | inactive | – | inactive | inactive |
| Oc1ccc(O)c2c(O)cccc12 | inactive | inactive | inactive | inactive | – | inactive | inactive | inactive | – | inactive | inactive | inactive | inactive | – | – | – | – | – | – | – |
| CC(=O)NCCCS(=O)(=O)O | inactive | inactive | inactive | inactive | – | inactive | inactive | inactive | inactive | inactive | inactive | inactive | inactive | – | – | – | inactive | inactive | inactive | inactive |
| O=C(O)C(c1ccc(Cl)cc1)c1ccc(Cl)cc1 | inactive | inactive | inactive | inactive | – | inactive | inactive | – | – | inactive | inactive | inactive | inactive | – | – | inactive | inactive | – | inactive | – |
| CC(C)c1ccc2c(C(C)C)cc(C(C)C)c(S(=O)(=O)O)c2c1 | inactive | inactive | inactive | inactive | – | inactive | inactive | inactive | – | – | inactive | inactive | inactive | – | inactive | inactive | – | 63.2 µM (active) | inactive | inactive |
| CN1CCN(C2=Nc3ccccc3Sc3ccc(Cl)cc32)CC1 | inactive | inactive | inactive | inactive | – | inactive | inactive | inactive | inactive | 8.41 µM (active) | 6.68 µM (active) | 10.6 µM (active) | – | – | inactive | inactive | 13.3 µM (active) | – | inactive | inactive |
| CC(C)(C)c1ccc(OCC2CO2)cc1 (centres undefined) | inactive | inactive | inactive | inactive | – | inactive | inactive | inactive | – | inactive | inactive | inactive | inactive | – | – | inactive | inactive | – | inactive | inactive |
